# Dicer processing – blocks human Dicer maturation of pre-miR-21. Q9UPY3. cat-ELCCA pre-miR-21 Dicer processing, chemiluminescence; active compounds read high. z-score at 25 µM. actives 6% (n = 47,000). AID 1347074; in the data active = z-score above about 3, passing the limit was not always enough;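 also: higher signal means more uncleaved substrate so more Dicer inhibition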
# A number is an active result; i = inactive. This excerpt belongs to a sample that is enriched for hits.
SMILES,Dicer processing
CCOC(CN(c1ccc(F)cc1)S(=O)(=O)c1ccc(F)cc1F)OCC,i
O=C(c1ccco1)c1coc2ccc(O)cc12,5.5
Cc1ccc(S(=O)(=O)N/N=C(/c2ccccc2)c2ccc(OCC(C)C)cc2)cc1,i
Cc1ccc(-c2oc3ccc(C)cc3c(=O)c2O)cc1,i
CC(NC1CCCCC1)c1ccccc1 (centres undefined),i
Cc1cccc(Oc2coc3cc(OC(=O)c4cccnc4)ccc3c2=O)c1,i
COc1cc(C2c3c(oc4ccccc4c3=O)C(=O)N2c2ccccn2)ccc1OCc1ccccc1 (centres undefined),i
O=C1CC(c2ccco2)CC2=C1C(c1ccco1)Nc1ccccc1N2 (centres undefined),i
O=[N+]([O-])C1=Cc2cc(Cl)ccc2OC1c1ccccc1Cl (centres undefined),3.97
O=C(NCc1ccco1)c1cc2n(n1)C(C(F)(F)F)CC(c1ccc3c(c1)OCO3)N2 (centres undefined),3.8
O=C(NCc1ccco1)c1cc2n(n1)C(C(F)(F)F)CC(c1ccc(Cl)cc1)N2 (centres undefined),i
COc1cc(C2c3c(oc4ccccc4c3=O)C(=O)N2Cc2ccc(F)cc2)ccc1O (centres undefined),i
O=C1N(c2cccc(C(F)(F)F)c2)C(=Nc2cccc(C(F)(F)F)c2)SC12CC2,i
Cc1ccc(C(C)NC(=S)Nc2ccc(Cl)cc2)c(C)c1 (centres undefined),i
O=c1nc(Nc2ccccc2)oc2ccccc12,3.75
CCOc1ccc2nc(NC(=O)Nc3ccc(F)cc3)sc2c1,i
Cc1ccc(N2C(=O)C3ON(c4ccccc4)C(c4ccncc4)C3C2=O)cc1Cl (centres undefined),i
CCn1cc(C(=O)O)c(=O)c2cc(F)c(N3CCNCC3)cc21,i
COc1ccc(COC(=O)C2=C(C)NC3=C(C(=O)CCC3)C2c2cc3c(cc2Cl)OCO3)cc1 (centres undefined),4.24
CCCN1C(=O)C2(/C(=C(/O)c3ccc(F)cc3)C(=O)C(=O)N2CCN(C)C)c2ccccc21 (centres undefined),i
C=CCOc1ccc(/C(O)=C2/C(=O)C(=O)N(CCOC)C23C(=O)N(C)c2ccccc23)cc1 (centres undefined),i
CCOC(=O)c1c(N)oc2c(-c3ccc(C)c(C)c3)c3c(C(=O)OCC)c(N)oc3cc12,4.99
CC(C)(C)c1ccc(C(=O)/C=c2\[nH]c(=O)/c(=C\c3cccs3)s2)cc1,3.38
CC(c1ccccc1)N1CNc2c(c(=O)n(C)c(=O)n2C)C1 (centres undefined),i
Cc1ccc(C2Nn3c(nnc3-c3ccccc3)SC2C(=O)N2CCOCC2)cc1 (centres undefined),i
SMILES,Dicer processing
Cc1ccc(C(=O)O)c2c1NC(c1ccc(Cl)cc1)C1CC=CC21 (centres undefined),i
CC1c2ccsc2CCN1S(=O)(=O)c1ccc(Cl)s1 (centres undefined),i
CCCCOC(=O)C1=C(C)NC2=C(C(=O)CCC2)C1c1ccc(OC)c(OC)c1 (centres undefined),i
CCN(CC)c1nc2ccccc2c(=O)s1,3.74
CCSCCOC(=O)C1=C(C)NC2=C(C(=O)CC(c3cccs3)C2)C1c1ccccc1Cl (centres undefined),i
CCOC(=O)c1cc(C#N)c(N2CCN(S(C)(=O)=O)CC2)nc1C(F)(F)F,i
Cc1occc1-c1cc(N)n(-c2cccc(Cl)c2Cl)n1,i
C=CCSC1=C(C#N)C(c2cccc3ccccc23)CC(=O)N1 (centres undefined),i
O=C(c1cc2ccccc2c(=O)o1)N1CCN(c2ccccc2)CC1,i
CC1CCN(c2nc3ccccc3nc2SCC(=O)N2CCOCC2)CC1,3.9
CSc1nc2ccccc2c(=O)n1CC(=O)C(C)(C)C,i
CCOC(=O)c1cc(-c2ccccc2)sc1NC(=O)Nc1cccc(Cl)c1,i
Cc1ccc(C(=O)CC2(O)C(=O)N(CCc3ccccc3)c3ccc(Br)cc32)s1 (centres undefined),4.9
CCOC(=O)c1c(-c2ccccc2)c2oc3ccccc3c2[nH]c1=O,3.1
CC12N=NCC1C(=O)N(c1cccc(Cl)c1)C2=O (centres undefined),i
CNC(=O)N(CCS(=O)(=O)c1ccc(Cl)cc1)Cc1cccs1,i
N#CC(=C1SCCS1)S(=O)(=O)c1ccc(Cl)cc1,i
CCOC(=O)CNC(=O)CC(=O)OCC,i
Cc1ccc(S(=O)(=O)Nc2ccc(O)c3ncccc23)cc1,15.4
COc1cc(C2C(C(=O)OCC3CCCO3)=C(C)NC3=C2C(=O)CCC3)ccc1OCCO (centres undefined),i
O=C(CC1(O)C(=O)Nc2ccc(Br)cc21)c1ccc2ccccc2c1 (centres undefined),i
CCOC1O[C@H]([C@@H](COCc2ccccc2)OCc2ccccc2)[C@H](OCc2ccccc2)[C@H]1O (some centres undefined),i
COc1ccc(CCN2C(=O)C(Oc3ccccc3C)C2c2ccc3c(c2)OCO3)cc1 (centres undefined),i
O=C1C(=O)N(CN2CCOCC2)c2ccc(Br)cc21,i
CSc1ccc(-c2ncnn2-c2ccc(C)c(Cl)c2)cc1,i
SMILES,Dicer processing
CCOC(=O)C1CCN(C(=O)N2c3ccccc3Sc3ccccc32)CC1,4.83
O=C(O)c1cccc(S(=O)(=O)Nc2ccc3oc(=O)sc3c2)c1,i
Cc1ccc(C)c(S(=O)(=O)Nc2ccc3oc4c(c3c2)C(=O)CCC4)c1,i
O=C(O)CCSc1nnc(COc2ccccc2)o1,i
O=C(Cn1nnc(N2CCOCC2)n1)NNC(=S)Nc1ccc(F)cc1F,i
CC(C)CC(NC(=O)OC(C)(C)C)C(=O)NCc1ccccc1 (centres undefined),i
COc1ccc(C(=O)CSC2=NCCCCCC2)cc1,i
CCCCCCOc1ccc(OC(=O)c2ccncc2)cc1,8.9
COc1ccccc1-c1c(C(F)(F)F)oc2cc(OCC(=O)OCC(C)C)ccc2c1=O,i
O=C1C2C3c4ccccc4C(c4ccccc43)C2C(=O)N1c1ccncc1 (centres undefined),i
COC(=O)C1=C(C)N(Cc2cccnc2)C(=O)C1,i
COc1nc(NS(=O)(=O)c2ccc(C)cc2)nc(C)c1Cl,i
CN(C)c1ccc(C=C(c2ccc(N)cc2)c2ccc(N)cc2)cc1,6.4
CSC(=NC#N)/N=c1/nc(SC)n(C)n1C,i
COc1ccc(NC(C)=O)c(N=Cc2cc(OC)c(OC)c(OC)c2)c1,i
Cc1sc2c(c1C)C(=O)/C(=C\Nc1ncccn1)S(=O)(=O)N2C,i
O=[N+]([O-])c1ccc2c(c1)CCN2C(=S)NC1CC2CC1C1C=CCC21 (centres undefined),i
O=C(c1cccnc1)N(c1ccc2oc(=O)sc2c1)S(=O)(=O)c1ccc(Cl)cc1,10
O=C(O)CCCN1C(=O)c2cccc3cccc(c23)C1=O,i
Cc1ccsc1/C=C/c1ccnc(Sc2ncccc2[N+](=O)[O-])n1,i
O=S(=O)(NNc1c(Cl)cc(Cl)cc1Cl)c1ccc(Cl)c(Cl)c1,i
Clc1cccc(Nc2nc3ccccc3s2)c1,i
Cc1ccc2oc(=O)n(CCC(=O)O)c2c1,i
NS(=O)(=O)c1ccc(NNC(=O)CC2(CC(=O)O)CCCC2)cc1,i
Cn1ccnc1SCC(=O)c1ccc(F)c(F)c1,i
SMILES,Dicer processing
Cc1noc(C)c1S(=O)(=O)NC1Cc2ccccc2C1,i
O=c1cc(-c2ccccc2)nc(SCc2ccccc2Cl)[nH]1,i
CC(C)c1ccc(-n2nnc3ccccc3c2=O)cc1,i
CCOC(=O)c1sc(N2C(=O)c3oc4ccccc4c(=O)c3C2c2ccc(Cl)cc2)nc1C (centres undefined),i
Cc1cc(OCc2nc(-c3ccccn3)no2)ccc1Cl,i
CC(C)(C)c1ccc(C(=O)Nc2cnc3sc4ccccc4n3c2=O)cc1,i
COc1ccc(Oc2ccc([N+](=O)[O-])cc2C(=O)NNC(=O)c2ccc(Cl)cc2Cl)cc1,4.8
CCOc1ccc(-c2cc(=O)c3cc(O)ccc3o2)cc1,i

# Assay outcomes from PubChem BioAssay.
